Screens: PubChem BioAssay, NMMLSC
Most compounds without a hit are left out; they make up all but 1.2% or so of the library.
RGS7-Gao reg: RGS7-Galphao binding modulators, primary screen, biochemical, multiplexed bead flow cytometry | binding response (% of control), % at 10 µM | 220,000 compounds, 0.35% hits | actives lie on both sides; in the data active means binding response below about 49% or above about 150%;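 further: fluorescent Galphao held in activated GDP-AlF4 state binding bead-coupled RGS7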
RGS16-Gao: modulators of RGS16 binding to Galphao, primary screen, biochemical, human proteins, multiplexed bead flow cytometry | Regulator of G-protein signaling 16 (Homo sapiens) + Guanine nucleotide-binding protein … | bead-based flow cytometry RGS16-Galphao binding, fluorescence; actives lie on both sides | binding response (% of control), % at 10 µM | 220,000 compounds, 0.38% hits | AID 1441, 2008;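 further: Galphao activated by GDP with aluminum fluoride before binding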
RGS4-Gao reg: modulators of RGS4 binding to Galphao, primary screen, biochemical, multiplexed bead flow cytometry | 220,000 compounds, 0.33% hits | binding response (% of control), % at 10 µM | Guanine nucleotide-binding protein G(o) subunit alpha (Homo sapiens), P09471 | actives lie on both sides; in the data active means binding response below about 49% or above about 150%; inactive means in between;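 further: fluorescent Galphao activated with aluminum fluoride binding bead-coupled RGS4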
RGS8-Gao: RGS8-Galphao binding modulators, primary screen, biochemical, multiplexed bead flow cytometry. response (percent of control binding), % at 10 µM. Guanine nucleotide-binding protein G(o) subunit alpha (Homo sapiens), P09471. 220,000 compounds, 0.34% hits. actives lie on both sides. AID 1423, 2008; in the data active means response below about 60% or above about 140%; inactive means in between;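 further: Galphao activated as the GDP aluminium fluoride complex binding bead-coupled RGS8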
Avidin fluor: green autofluorescence of compounds with avidin beads – biophysical, 488/530 nm, flow cytometry, artefact control, profiling panel | compound fluorescence 488/530 nm; stronger effect = higher value | fluorescence (KMESF) at 10 µM | 220,000 compounds, 0.38% hits | AID 1775, 2009; in the data active means fluorescence above about 47
GSH fluor: compound fluorescence on glutathione beads, profiling panel, artefact control, biophysical, 488/530 nm, flow cytometry; GSH beads flow cytometry, compound fluorescence 488/530 nm; stronger effect = higher value; fluorescence (KMESF) at 10 µM; 190,000 compounds, 0.25% hits; AID 1776, 2009; in the data active means fluorescence above about 89;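 further: glutathione beads carrying GST-tagged Bcl family fusion proteins plus one bare bead set; values are compound well signal with DMSO vehicle wells as background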
RGS4-Gao HTS: modulators of RGS–Galpha-o binding, primary screen, biochemical, multiplexed beads, flow cytometry, RGS4/7/8/16/19; 1,600 compounds, 99% hits; shares compounds with RGS16-Gao; multiplexed bead flow cytometry; RGS4–Galpha-o binding response, % at 10 µM;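 further: fluorescently labeled Galpha-o bound to GDP with aluminium fluoride binding biotinylated RGS beads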
Target sequence (P09471 whole entry, looked up): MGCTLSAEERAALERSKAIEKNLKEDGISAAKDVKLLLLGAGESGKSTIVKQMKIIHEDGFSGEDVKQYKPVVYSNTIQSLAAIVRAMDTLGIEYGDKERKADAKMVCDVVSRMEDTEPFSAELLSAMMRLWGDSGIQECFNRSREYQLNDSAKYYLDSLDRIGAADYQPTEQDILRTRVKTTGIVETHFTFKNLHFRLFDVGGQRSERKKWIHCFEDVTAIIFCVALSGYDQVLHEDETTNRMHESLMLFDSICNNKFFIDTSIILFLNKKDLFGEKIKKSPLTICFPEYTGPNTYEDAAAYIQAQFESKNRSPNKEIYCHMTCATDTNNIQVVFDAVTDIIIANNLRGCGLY
Target sequence (P49798 whole entry, looked up): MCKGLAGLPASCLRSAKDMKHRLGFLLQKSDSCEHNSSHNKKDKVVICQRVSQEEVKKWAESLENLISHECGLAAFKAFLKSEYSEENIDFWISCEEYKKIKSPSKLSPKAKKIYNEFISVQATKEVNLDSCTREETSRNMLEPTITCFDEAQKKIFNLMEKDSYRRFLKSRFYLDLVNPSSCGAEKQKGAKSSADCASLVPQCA
Biotin-avidin: disruption of biotin probe capture by avidin, counter-screen for RGS protein interaction modulators, biochemical, flow cytometry, bead-based; 1,700 tested, under 10 active; streptavidin beads, fluorescein-biotin binding; inhibition, % at 10 µM; shares compounds with RGS16-Gao;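 active means inhibition above 50%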;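 further: median green fluorescence of gated singlet beads compared with DMSO control wells; 0% = DMSO wells and 100% = complete loss of bead fluorescence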
RGS8-Gao single: RGS8-Galphao binding modulators, confirmation, biochemical, multiplexed bead flow cytometry, single concentration. AID 1836, 2009. 1,700 compounds, 3% hits. bead-based flow cytometry RGS8-Galphao binding, fluorescence; actives lie on both sides. binding response (% of control), % at 10 µM. shares compounds with RGS16-Gao; in the data active means binding response below about 72% or above about 130%; inactive means in between;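 further: Galphao activated as GDP AlF4 complex before binding bead RGS8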
RGS7-Gao single: RGS7-Galphao binding modulators, confirmation, biochemical, multiplexed bead flow cytometry, single concentration; shares compounds with RGS16-Gao; bead-based flow cytometry RGS7-Galphao binding; actives lie on both sides; response (percent of control binding), % at 10 µM; 1,700 compounds, 7.8% hits; AID 1837, 2009; in the data active means response below about 75% or above about 130%; inactive means in between;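 further: fluorescent Galphao activated with GDP and aluminum fluoride binding bead-coupled RGS7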
RGS16-Gao single: modulators of RGS16-Galphao protein binding, confirmation, biochemical, single concentration, multiplexed bead flow cytometry. shares compounds with RGS16-Gao. 1,700 compounds, 4% hits. bead-based flow cytometry; actives lie on both sides. response (% of control binding), % at 10 µM; in the data active means response below about 74% or above about 130%; inactive means in between;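 further: Galphao activated as the GDP aluminium fluoride complex binding bead-coupled RGS16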
RGS4-Gao single: modulators of RGS4-Galphao protein binding, confirmation, biochemical, single concentration, multiplexed bead flow cytometry. binding response (% of control), % at 10 µM. 1,700 compounds, 4% hits. actives lie on both sides. shares compounds with RGS16-Gao. AID 1840, 2009; in the data active means binding response below about 74% or above about 130%; inactive means in between
RGS19-Gao conf: regulators of RGS19-Galphao binding, confirmation, biochemical, single point, multiplexed bead flow cytometry. shares compounds with RGS16-Gao. bead-based flow cytometry RGS19-Galphao binding; actives lie on both sides. response (percent of control binding), % at 10 µM. 1,700 compounds, 5% hits. AID 1841, 2009; in the data active means response below about 50% or above about 160%; inactive means in between;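 further: 100% = no compound control and 0% = blank background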
Active calls of the source: *; ? = inconclusive; · = not tested or not shown; [ ] = dose if it differs, or a comment. Unless noted, how the calls were made is not given here.

SMILES | RGS7-Gao reg | RGS16-Gao | RGS4-Gao reg | RGS8-Gao | Avidin fluor | GSH fluor | RGS4-Gao HTS | Biotin-avidin | RGS8-Gao single | RGS7-Gao single | RGS16-Gao single | RGS4-Gao single | RGS19-Gao conf
CC(=O)N1CCCc2cc(S(=O)(=O)NC(C(=O)NCc3ccc(C)cc3)C(C)C)ccc21 (stereo not given) | 104 | 108 | 101 | 100 | 12 | 14 | · | · | · | · | · | · | ·
O=C1COc2ccc(C(=O)COC(=O)c3ccc4ccccc4n3)cc2N1 | 102 | 106 | 101 | 103 | 6 | 12 | · | · | · | · | · | · | ·
COCCNC(=O)CN(C(=O)Cn1nnc2ccccc21)c1cc(C)cc(C)c1 | 167*[activator] | 103 | 110 | 100 | 60* | 9 | 110* | 0 | 94 | 92 | 94 | 93 | 100
O=C(NCCCN1CCOCC1)c1sc2cc([N+](=O)[O-])ccc2c1Cl | ? | 25* | 100 | 75 | 6 | 17 | 100* | 0 | 65* | 95 | 13* | 79 | 30*
C=C(C)c1cccc(C(C)(C)NC(=O)N2CCN(CC)CC2)c1 | 98 | 109 | 100 | 104 | 32 | 19 | · | · | · | · | · | · | ·
CC1=C(C(=O)OC(C)C)C(c2cccc([N+](=O)[O-])c2)n2c(cc(=O)[nH]c2=S)N1 (stereo not given) | 97 | 104 | 99 | 101 | 3 | 7 | · | · | · | · | · | · | ·
O=C(NCCCN1CCCC1)c1cccc(N2CCCC2=O)c1 | 7.6* | 1 | 18* | 10* | 1 | 25 | · | -1 | 100 | 105 | 100 | 107 | 98
OC1CCN(c2ncnc3c2nnn3Cc2c(F)cccc2Cl)CC1 | 152*[activator] | · | 131 | 118 | · | 46 | 131* | 0 | 81 | 70* | 78 | 79 | 77
Cc1ccc(NS(=O)(=O)c2cccc(C(=O)OCC(=O)NCc3ccco3)c2)cc1 | 148 | 444 | 163*[activator] | 178*[activator] | 8 | 231* | · | -1 | 97 | 93 | 94 | 93 | 74
O=C1c2ccccc2C(=O)N1CC1CCCO1 (stereo not given) | 98 | 98 | 100 | 100 | 7 | 19 | · | · | · | · | · | · | ·
